hNpr1 antagonist: Natriuretic polypeptide receptor (hNpr1) antagonism - Primary qHTS. Atrial natriuretic peptide receptor 1 (Homo sapiens), P16066. HEK293 hNpr1 GloSensor cGMP, ANP-stimulated luminescence. Potency, µM (highest dose often 46.3 µM), hits mostly inhibitors. 1.6% of 76,000 active. AID 1347048, 2019; calls by dose curve; also: nearly all actives have a fitted effect of over 60% in size
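HEK293 cells stably expressing human Npr1 and cGMP GloSensor pGS-40F, loaded 2 h with 2% GloSensor reagent, given compound 30 min at room temperature. Luminescence read before and 20 min after 0.1 nM hNppA.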
HEK cytotox: Cytotoxic Profiling in HEK 293 Cell Line of Diverse Libraries Using Quantitative High-Throughput Screening; 6.6% of 94,000 active; Potency, µM (top dose mostly 115 µM), hits mostly inhibitors; HEK 293 viability, ATP luminescence (CellTiter-Glo), 48-72 h; AID 1345083, 2018; also: nearly all actives have a fitted effect of over 60% in size
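HEK 293 seeded at 250 cells/well receive compound via pintool. After 48 or 72 hr at 37 degree Celsius, 5% CO2 and 95% humidity, CellTiter-Glo is dispensed and luminescence read following 10 min at room temperature.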
GPT2 inhibitor: Primary qHTS assay for inhibitors of Glutamate pyruvate transaminase 2 (GPT2) | 0.25% of 100,000 active | Potency, µM (titrated, usually from 57.7 µM), most hits filed as inhibitors | Alanine aminotransferase 2 (Homo sapiens), Q8TD30 | AID 1671188, 2021 | Recombinant GPT2, coupled pyruvate oxidase/HRP Amplex Red fluorescence; also: nearly all actives have a fitted effect of over 60% in size
Target sequence (Q8TD30 whole entry, looked up): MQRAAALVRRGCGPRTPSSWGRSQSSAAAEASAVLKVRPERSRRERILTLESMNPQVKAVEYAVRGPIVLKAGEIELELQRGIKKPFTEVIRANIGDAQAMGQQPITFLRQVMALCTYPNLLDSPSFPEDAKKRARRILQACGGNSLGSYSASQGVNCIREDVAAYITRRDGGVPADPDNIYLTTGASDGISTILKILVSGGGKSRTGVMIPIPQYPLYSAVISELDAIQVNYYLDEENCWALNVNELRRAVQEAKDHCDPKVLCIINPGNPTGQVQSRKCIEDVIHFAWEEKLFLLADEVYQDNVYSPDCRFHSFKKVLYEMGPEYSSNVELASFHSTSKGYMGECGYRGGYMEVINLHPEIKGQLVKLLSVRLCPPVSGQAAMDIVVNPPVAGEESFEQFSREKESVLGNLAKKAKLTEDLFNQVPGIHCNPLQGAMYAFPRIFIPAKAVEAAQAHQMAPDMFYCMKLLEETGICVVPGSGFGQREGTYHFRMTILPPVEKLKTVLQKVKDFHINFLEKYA
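Inhibition is scored from Amplex Red fluorescence generated when pyruvate oxidase and HRP act on pyruvate released by GPT2. Reactions contain 10ng/uL enzyme, 250uM a-KG and 2mM L-alanine and run 30 min at room temperature.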
NIH3T3 tox: Cytotoxic Profiling in NIH 3T3 Cell Line of Diverse Libraries Using Quantitative High-Throughput Screening; 4.3% of 94,000 active; Potency, µM (doses to about 96.7 µM), usual class: inhibitors; NIH 3T3 viability, CellTiter-Glo ATP luminescence, 48-72 h; also: nearly all actives have a fitted effect of over 55% in size
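Cells were seeded at 400 per well, treated with pin-transferred compound, and kept 48 or 72 hr at 37 °C before CellTiter-Glo addition and luminescence imaging of cellular ATP.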
FLuc inh: Firefly luciferase inhibition profiling of diverse chemical library using quantitative high-throughput screening; Luciferin 4-monooxygenase (Photinus pyralis), P08659; purified P. pyralis luciferase, luminescence, biochemical; Potency, µM (doses to about 115 µM), most hits filed as inhibitors; 2.5% of 76,000 active; AID 1347043, 2019; also: nearly all actives have a fitted effect of over 65% in size
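Cell-free enzyme assay, 10nM P. pyralis luciferase, luciferin and ATP each at 10uM. Inhibition profiled over a 6-point titration, read as luminescence.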
Hits are given with their value; 0 = inactive; ? = inconclusive; - = not tested or not shown; ! = not active in a repeat; [ ] = remark or other dose. An excerpt weighted towards active compounds, which were near 10% of everything screened. Unless noted, calls follow the shape of the dose curve; as a rule, active = well fitted curve in the direction sought with a large enough effect; inconclusive = small, poorly fitted or top-dose-only effect, or another doubt; inactive = no such curve, though single readings can be large; an effect the other way counts as inactive or inconclusive.

SMILES | hNpr1 antagonist | HEK cytotox | GPT2 inhibitor | NIH3T3 tox | FLuc inh
CN(c1ccccc1)c1ccc2nnc(-c3cc(C(=O)NCc4cccnc4)ccn3)n2n1 | 0 | 100µM | 0 | 25µM | 0
CNC1CCN(c2ccc(-c3nc(CCCc4ccccc4)no3)cn2)CC1 | 0 | ? | 0[11.5 µM] | ? | ?
Cc1noc(C)c1[S+](=O)([O-])N1CCC(C(=O)N2CCC(N3CCOCC3=O)CC2)CC1 | - | 0 | 0 | 0 | -
CN(Cc1ccccc1)C(=O)C[C@@H]1CCNC[C@@H]1Cc1cc(-c2ccccc2)on1 | 0 | 25µM | 0 | 10µM | 0
Cc1cn2nc(C(=O)NCc3ccccc3F)cc2c(=O)[nH]1 | 0 | 0 | 0 | 0 | ?
CN1CCCN(S(=O)(=O)c2ccc3c(c2)OCCO3)c2ccccc21 | 0 | 32µM | 0 | ? | 0
CCOC(=O)c1ccc(NC(=O)N2Cc3[nH]cnc3C[C@H]2c2nc(-c3ccc4c(c3)OCO4)no2)cc1 | 0 | ? | 0 | 28µM | 40µM
COCCN1C[C@H]2CN(C)c3ccccc3[C@@H]2N(C(=O)c2ccc(C)cc2)CCC1=O | - | ? | 0 | 0 | -
COc1ccccc1Nc1ccnc(N2CCC(C(=O)NC3CCCC3)CC2)n1 | - | ? | 0 | ? | -
COc1ccccc1NC(=O)Cn1c(N(C)Cc2ccccc2)nc(C)cc1=O | 0 | ? | 0 | ? | 0
Fc1ccc(-c2cnc([C@@H]3COCCN3Cc3cnc4ccccc4c3)[nH]2)cc1 | 0 | 89µM | 0 | ? | 0
COc1ccc(-c2cc3c(=O)n(CCNC(=O)c4ccc(OC)nc4)ccn3n2)cc1 | 0 | 0 | 0 | 0 | ?
COc1ccc2c3c1CN(C(=O)NCc1ccccc1)CC3=CC(C)(C)CO2 | - | 40µM | - | ? | -
CCCN(CCC)C(=O)c1ccc(CN2C(=O)NC3(CCS(=O)(=O)CC3)C2=O)cc1 | ? | 0 | 0 | 0 | 0
O=C(CN1C(=O)NC(c2ccc(Cl)cc2)C2=C1COC2=O)NCc1ccccc1Cl (stereo not given) | 0 | 35µM | 0 | ? | 0
COc1ccc(-n2nc(C)c([C@@H]3C=C[C@@H](NC(=S)NCC(C)C)C3)c2C)cc1 | 28µM | 28µM | 0 | ? | 16µM
Cc1ccc(C(=O)NC2CCN(CCn3nc4n(c3=O)CCCC4)C2)cc1 (stereo not given) | - | 0 | - | 0 | -
CCCCNC(=O)c1ccc2c(c1)n(Cc1cccc(OC)c1)c(=O)c1ccnn12 | 0 | 0 | 0 | ? | 0
O=[S+]([O-])(NCC1CN(Cc2ccc3[nH]ccc3c2)CC12CN(c1ccccc1)C2)c1ccccc1 (stereo not given) | 0 | 22µM | ? | 22µM | 0
Cc1ccc(-n2c(C3CCN(C(=O)c4ccc(F)c(F)c4)CC3)n[nH]c2=O)cc1 | 0 | 0 | 0 | 10µM | 0
COc1ccc(CNC(=O)C2CCCCN2Cc2ccc(-c3ccsc3)cc2)cc1OC (stereo not given) | - | 39.8µM | 0 | ? | -
O=C(CCl)N1CCC2(CC1)CC(c1cccc(C(F)(F)F)c1)=NO2 | - | 79µM | - | ? | -
CCn1cc(-c2ccncc2)cc1C(=O)NCc1ccc(OC(C)C)cc1 | 0 | ? | 0 | ? | 0
COc1ccccc1C(=O)NC1CCN(c2ccnc3ccnn23)C1 (stereo not given) | - | ? | 0 | ? | -
N#Cc1cccc(CN2Cc3[nH]cnc3C[C@H]2c2nc(-c3cccc([N+](=O)[O-])c3)no2)c1 | 0 | ? | 0 | ? | 0
SMILES | hNpr1 antagonist | HEK cytotox | GPT2 inhibitor | NIH3T3 tox | FLuc inh
COc1ccc(-c2ccc3ncn(C4CC4)c(=O)c3n2)cc1OC | 0 | ? | 0 | 40µM | 63µM
CC(C)N1CCC(Cc2ccc(CCNC(=O)c3cccs3)cc2)CC1 | - | ? | 0 | ? | -
Cc1nn(-c2ccccc2)c2c1C(C1CC1)N(C1CN([S+](C)(=O)[O-])C1)C2=O (stereo not given) | - | 0 | - | 0 | -
COc1ccc(C2NC(=O)N(Cc3nc(C4CCCCC4)no3)C3=C2C(=O)OC3)cc1 (stereo not given) | ? | ? | 0 | ? | 0
CCCNC(=O)Cc1ccc(N(Cc2ccc(F)cc2)C(=O)c2ccco2)cc1 | 0 | 89.1µM | 0 | ? | 0
Cn1cc(S(=O)(=O)c2ccc(Cl)cc2)c2cccc(N3CCNCC3)c21 | - | - | 0 | - | -
O=C1c2c(nc(COc3cccc(Cl)c3)n2Cc2ccccc2)NCCN1CC1CC1 | 0 | 100µM | 0 | ? | 0
CC1CCN(c2ccc(-c3cccc(NC(=O)NC(C)C)c3)nn2)CC1 | 2.2µM | ? | 0 | 0 | 0.25µM
CC(=O)Nc1cccc(-c2nc(-c3c(C)noc3C)cc3cc(C)oc23)c1 | 0 | 79µM | ? | 40µM | 0
COC1CN(c2cccc(F)c2)C12CCN(C(=O)C1CCCCC1)CC2 (stereo not given) | 0 | 28µM | 0 | 0 | 0
COc1ccc(-c2cn3cc(C(=O)NCC(F)(F)F)nc3s2)cc1 | - | ? | 0 | ? | -
COc1ccccc1-c1cccc(CN2CCCC(C(=O)NC3CCOC3)C2)c1 (stereo not given) | - | ? | 0 | ? | -
CC(=O)Nc1cccc(-c2n[nH]c3c2CC(=O)N(Cc2ccccc2)C3)c1 | 0 | 100µM | 0 | ? | 0
CCOc1ncccc1C(=O)N1CCc2onc(-c3ccccc3F)c2C1 | 0 | ? | 0 | ? | 0
COc1cccc(C(=O)N2CCC(N3C(=O)c4c(c(C)nn4-c4ccccc4)C3C)CC2)c1 (stereo not given) | - | 39.8µM | - | ? | -
C[C@@]12CO[C@@H](COc3ccccc3)O[C@@H]1CC[C@]1(C)C2CC[C@@H](O)[C@H]1CC(=O)NCc1cc(F)cc(F)c1 (stereo not given in full) | ? | 28µM | 0 | ? | 0
COc1ccc2[nH]c(C[C@@H]3C[C@@H](C(C)C)[C@H](CNC(=O)C4CCC4)C=C3C)nc2n1 | ? | 45µM | 0 | 63µM | 0
Cc1ccccc1OCc1nc(C2CN(C(=O)Cc3cccc(F)c3)C2)no1 | 0 | 44.7µM | 0 | 39.8µM | 0
O=C(N1CCN(Cc2ccccc2)CC(O)C1)C1(c2ccccc2F)CC1 (stereo not given) | 0 | 0 | 0 | 0 | 0
O=C(CNC(=O)c1cccc(-c2ccc(C(F)(F)F)cc2)c1)NCCc1ccc(Cl)cc1 | - | 16µM | 0 | 0 | -
Cn1cc(-c2ccc3c(n2)CN(Cc2ccccc2)C(=O)CO3)cn1 | 0 | ? | 0 | 40µM | 0
c1cc(Cn2ccc3c(N4CCOCC4)nc(-c4cncnc4)cc32)ccn1 | 0 | ? | 0 | 10µM | 0
Cc1cc(Cn2cc3c4c(cccc42)[C@H](CC(C)C)N[C@H](C(=O)NC2CCC2)C3)no1 | 0 | 79µM | 0 | ? | 0
C=CCOCC(O)CN1CCC(=O)N(Cc2ccccc2)Cc2cc(OC)ccc21 (stereo not given) | - | ? | - | 0 | -
COc1cccc(-c2ccccc2NC(=O)C2CCN(Cc3cc(F)ccc3F)CC2)c1 | ? | 22µM | 0 | ? | 0

Source: PubChem BioAssay
